Screening data: PubChem BioAssay, National Center for Advancing Translational Sciences (NCATS)
FLuc modulator: firefly luciferase modulation, counter-screen for miR-21 project. P08659. purified FLuc, Km substrates, luminescence inhibition. Potency, µM (top dose mostly 57.5 µM), inactives show at the top dose activity change, negative = inhibition, most hits filed as inhibitors. 360,000 tested, 6.9% active. AID 588342;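 note: plate controls were vehicle for no effect and reference inhibitor for full effect; nearly all actives have a fitted effect of over 55% in size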
Target sequence (P08659 whole entry, looked up): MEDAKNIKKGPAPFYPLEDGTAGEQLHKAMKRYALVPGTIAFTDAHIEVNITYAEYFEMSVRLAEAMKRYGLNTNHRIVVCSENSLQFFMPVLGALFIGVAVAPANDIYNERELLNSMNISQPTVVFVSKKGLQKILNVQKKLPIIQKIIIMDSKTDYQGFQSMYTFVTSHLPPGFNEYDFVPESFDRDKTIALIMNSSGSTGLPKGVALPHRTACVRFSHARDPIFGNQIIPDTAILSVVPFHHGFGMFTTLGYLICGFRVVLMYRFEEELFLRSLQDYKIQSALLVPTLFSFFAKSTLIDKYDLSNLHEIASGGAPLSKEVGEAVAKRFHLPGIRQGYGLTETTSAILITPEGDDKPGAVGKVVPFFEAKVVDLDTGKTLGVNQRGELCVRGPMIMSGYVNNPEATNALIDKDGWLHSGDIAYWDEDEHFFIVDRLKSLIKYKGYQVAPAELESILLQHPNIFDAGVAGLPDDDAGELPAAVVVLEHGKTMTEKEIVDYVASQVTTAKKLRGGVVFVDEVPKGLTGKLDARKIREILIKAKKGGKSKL
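Purified P. pyralis luciferase, 10 nM final, with Km-level 10 uM D-luciferin and 10 uM ATP in 50 mM Tris acetate pH 7.5, 10 mM Mg acetate, 0.01% Tween-20, 0.05% BSA; 6-point qHTS titration about 60 µM downward; luminescence read.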
ELG1 genotoxic: induces genotoxicity in HEK293T cells with luciferase-tagged ELG1; HEK293T ELG1-luciferase reporter, luminescence, 16 h; AID 504466; 330,000 tested, 1.3% active; Potency, µM (doses to about 46 µM), inactives show top-dose activity change, positive = activation, most hits filed as activators; note: % of control where 0% means no effect; nearly all actives have a fitted effect of over 60% in size
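HEK293T cells expressing luciferase-tagged ELG1 were treated with compound or DMSO for 16 hr at 37°C. Luciferase activity was then read after 30 min with ONE-Glo at room temperature; rising signal flags genetic stress.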
NPC1 prom act: NPC1 promoter activation. Huh7 NPC1 promoter luciferase reporter, 24 h. Potency, µM (doses to about 9.22 µM), inactives show at the top dose activation, usual class: activators. 320,000 tested, 2.4% active; note: % of control where 0% means no effect; nearly all actives have a fitted effect of over 60% in size
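Luminescence from an NPC1 promoter-driven luciferase reporter in stably transfected Huh7 cells was measured after 24 h compound treatment at 37 °C, followed by 10 min ambient incubation with luciferase detection reagent.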
SMN2 splice enh: SMN2 splice variant enhancement; HEK293 SMN2-luciferase splicing reporter, luminescence, 30-36 h; Potency, µM (titrated, usually from 46.1 µM), for the others: at the top dose activity change, positive = activation, usual class: activators; 210,000 tested, 2.8% active; note: % of control where 0% means no effect; nearly all actives have a fitted effect of over 55% in size
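qHTS luciferase splicing reporter: luminescence rises when SMN2 exon 7 is included in transfected HEK293 cells. Compound exposure lasted 30-36 h at 37C, with 4.5 mM final sodium butyrate as control, followed by a ONE-Glo read.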
ELG1 DNA repair: blocks ELG1-dependent DNA repair in HEK293T cells | HEK293T ELG1-luciferase reporter, luminescence, 16 h; DNA damage induced by 5-fluorouridine | Potency, µM (highest dose often 46.1 µM), for the others: at the top dose activity change, negative = inhibition, usual class: inhibitors | 330,000 tested, 2.3% active; note: % is set by controls: 0 for no effect and ±100 for the full control effect; nearly all actives have a fitted effect of over 55% in size
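Overnight (16 hr) co-exposure of 2,000 cells/well to 5-fluorouridine and compound at 37 °C preceded detection. Luciferase was quantified via ONE-Glo luminescence; loss of signal denotes inhibition.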
Rab9 promoter act: activates the Rab9 promoter. Huh7 Rab9 promoter-luciferase reporter, luminescence, 24 h. Potency, µM (series often up to 9.22 µM), without a hit: top-dose activation, negative = inhibition, hits mostly activators. 320,000 tested, 2.8% active. AID 485297; note: % of control where 0% means no effect; nearly all actives have a fitted effect of over 60% in size
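Huh7 cells stably carrying Rab9 promoter–luciferase reporter, plated 1500 cells/well, compound added after 2 h and incubated 24 h at 37 °C; luciferase luminescence then read after 10 min with detection reagent.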
Starred values were filed as active, the others as inactive; ? = inconclusive; . = no result given. Most compounds without a hit are left out; they make up all but 9.2% or so of the library. Calls come from the whole dose curve; as a rule, active = well fitted curve in the direction sought with a large enough effect; inconclusive = small, poorly fitted or top-dose-only effect, or another doubt; inactive = no such curve, though single readings can be large; an effect the other way counts as inactive or inconclusive. Potency is the fitted concentration of half-maximal effect.

SMILES | FLuc modulator | ELG1 genotoxic | NPC1 prom act | SMN2 splice enh | ELG1 DNA repair | Rab9 promoter act
Cc1ccc2nc(-c3ccc(NS(=O)(=O)c4c(C)n(C)c(=O)n(C)c4=O)cc3)sc2c1 | 1.9µM* | 15% | 3.2µM* | . | ? | 2.8µM*
Clc1nc2c(ccc3ccccc32)[nH]1 | ? | 11% | ? | . | ? | ?
COc1cccc(C(=O)Nc2ccc3c(c2)OCO3)c1OC | 9.5µM* | ? | 1.4µM* | . | ? | 1.6µM*
O=C(Nc1nc(-c2ccc(-c3ccccc3)cc2)cs1)C1CCCO1 (stereo unspecified) | 8.5µM* | 5% | 7% | -27% | ? | 0%
C=Cc1ccc(N=Cc2c(O)ccc3ccccc23)cc1 | 19µM* | -2% | -3% | . | -1% | -3%
Cc1cccc(Cn2c(SCc3ccc(C(=O)NCc4cccs4)cc3)nc3cccnc32)c1 | -15% | . | . | . | . | .
Cc1cccc(C(=O)OC(C)C(=O)N2CCN(Cc3ccccc3)CC2)c1 (stereo unspecified) | 1% | -6% | 0% | . | 7% | 2%
Cc1ccc(Cl)cc1NC(=O)c1cnn2c1NC(c1ccco1)CC2C(F)(F)F (stereo unspecified) | 0% | -12% | 1% | 13% | 18µM* | -5%
C(=Nc1ccc(N2CCOCC2)cc1)c1c[nH]c2ccccc12 | ? | 10% | 5% | . | ? | 24%
COC(=O)c1ccccc1NC(=O)NCCc1ccccc1OC | ? | 9% | 3.5µM* | 13µM* | ? | 4µM*
c1ccc(CN2CCN(C3=Nc4cccc5cccc3c45)CC2)cc1 | 11µM* | 12% | 13% | 9% | ? | 14%
COC(=O)c1c(N)sc(C(C)=O)c1C | -2% | 5% | 4% | 18% | ? | 3%
COc1cccc(C(=O)NN=C2CCCC2)c1 | 6% | 1% | -3% | . | -2% | 9%
Cc1cccc(OCC(=O)NCc2cc(C)nc3ccccc23)c1 | -6% | -4% | -8% | -47% | 15µM* | 1%
Cc1ccccc1C(=O)Nc1ccc2c(c1)OCO2 | 4.8µM* | 1.6µM* | 0.45µM* | 0.79µM* | ? | 0.45µM*
C=Cc1ccc(Cn2c(C(=O)O)c(CNCc3ccc(F)cc3)c3ccc(C)cc32)cc1 | -2% | . | . | . | . | .
Cc1cc(C)cc(NC(=O)CCn2ccnc2)c1 | -1% | 1% | -6% | . | 2% | -1%
Cc1cccc(C(=O)N/N=C/c2ccc(OC3CSC3)cc2)c1 | 11µM* | 12% | 12% | -2% | ? | 2%
CCC(C)Nc1nc(N)c([N+](=O)[O-])c(N2CCCCCC2)n1 (stereo unspecified) | 4% | -5% | -4% | . | -11% | -5%
COC(=O)c1cc(-c2ccc(NC(C)=O)cc2)nc2ccccc12 | 12µM* | -3% | -1% | -5% | 0% | -3%
COc1ccc(OCC(=O)NCc2ccc3c(c2)CCN3C(=O)c2cccc(C)c2)cc1 | -16% | . | . | . | . | .
CCC(C)NC(=O)c1ccc2c(SCC(=O)O)c3c(nc2c1)CCCC3 (stereo unspecified) | ? | 1% | -1% | -10% | 2% | 1%
O=[N+]([O-])c1ccccc1CCc1cnc(Cl)s1 | -1% | 1% | 0% | . | 8% | -4%
Cc1cc(Cl)ccc1OCC(=O)OCC(=O)NC1CCS(=O)(=O)C1 (stereo unspecified) | 1% | 2% | 0% | . | 16% | -4%
Cc1ccc(CN2CCSc3ccc(C(=O)NCC(C)c4ccccc4)cc32)cc1 (stereo unspecified) | -4% | . | . | ? | . | .
COc1ccccc1/C=C/C=N/n1c(-c2cc(C)[nH]n2)n[nH]c1=S | 21µM* | 3% | -1% | 0% | 3% | 1%
CC(=O)OCC(=O)Nc1ccc(SC(F)F)cc1 | ? | 0% | -2% | 21% | 0% | 5%
